The source of these data is PubChem BioAssay (NCATS).

Results filed as inconclusive are left out. Entries that show only a call come without a potency. Calls of active or inactive are those of the source. The call rests on the fitted dose curve; in most records, active means well fitted cell-killing curve with a large enough effect; inconclusive means small, poorly fitted or top-dose-only effect; inactive means no such curve, though single readings can be large or run the other way.
Potency means the concentration at half of the fitted maximal effect.

The nature of the assay: qHTS of pediatric cancer cell lines to identify multiple opportunities for drug repurposing: Primary screen for Rh41 cells (AID 1347108). Further: nearly all actives have a fitted effect of over 70% in size. To be noted: Rh41 rhabdomyosarcoma viability, CellTiter-Glo luminescence, 48 h; series mostly up to 46 µM. The source says: Drug repurposing or repositioning has been offered as a strategy for drug development in oncology programs. This approach has special potential for childhood cancers and other rare or orphan diseases, where the expected return on new drug development has been a disincentive to pharmaceuticals. […] In this project we exploit the poly-pharmacology of drugs to discover new indications via phenotypic screening of a panel of 19 well-characterized cell lines derived from solid tumors seen in children and adolescents. The goal is to identify approved drugs with previously unrecognized anticancer properties that has the potential to reveal new mechanisms and biological processes involved in carcinogenesis or drug resistance. We employed a titration-based paradigm (quantitative high-throughput screening or qHTS), where all compounds were tested at multiple concentrations for their effect on cell viability. Concentration-response curves (CRCs) were derived directly from the primary screen, and both potency and efficacy values were used to identify compounds with robust bioactivity profiles. We screened the NIH Chemical Genomics Center (NCGC) Pharmaceutical Collection (NPC) and Mechanism Interrogation Plate (MIPE) small molecule collections of approved and investigational compounds against these cell lines; and measured metabolically active cells after 48 hours of compound treatment as a proxy for cell viability. […] Assay Submitter: Nathalia J. Martinez, National Center for Advancing Translational Sciences, National Institutes of Health, Rockville, MD, USA; email: natalia.martinez@nih.gov Shen, M et al. Quantitative high-throughput phenotypic screening of pediatric cancer cell lines identifies multiple opportunities for drug repurposing. Oncotarget 2017 Dec 19;9(4):4758-4772. PMID 29435139.
The cells were obtained from University of North Carolina (UNC), Pediatric Preclinical Testing Program (PPT), and Coriell Institute (CI). qHTS cell viability assay: Cells were assayed in growth media at a density of 500-1,000 cells/well. Five microliters of cells were dispensed into 1,536-well, white, solid-bottom, TC-treated plates (Greiner Bio One) using a multidrop dispenser and incubated at 37 degrees C, 5% CO2, under a humidified atmosphere for 5 hours. Twenty-three nanoliters of compounds and controls (neutral control DMSO or positive control bortezomib at final concentration of 2.3 µM) were subsequently transferred by Kalypsys pintool. For primary screens, the MIPE collection was tested at 11-point dilutions (final concentrations range from 0.78 nM to 46 µM) and the NPC collection at 8-point dilutions (final concentrations range from 0.59 nM to 46 µM). Compounds tested in follow-up screens were assayed at 11-point dilutions. Cells were incubated for 48 hours, followed by addition of 3 µL of CellTiter-Glo (Promega). After a 15 min incubation at room temperature, samples were analyzed for luminescence intensity using a ViewLux High-throughput CCD imager equipped with clear filters.
A general note: qHTS replaces the single test concentration by a dilution series.
Consider `CC(N[C@H]1C[C@H]1c1ccccc1)c1ccc2c(c1)OCCO2` (stereo not given in full), for which the Potency entry is “inactive”.

For the molecule `CCCN(CCC)c1c([N+](=O)[O-])cc(S(N)(=O)=O)cc1[N+](=O)[O-]`, the Potency is 38.6 µM (active).

For the molecule `CCCCOC(=O)c1ccccc1C(=O)OCc1ccccc1`, the Potency entry is “inactive”.

In the case of `CC1=NN=C(c2ccc(N)cc2)c2cc3c(cc2C1)OCO3`, the Potency result is “inactive”.

As to `CC(C)(C)NC[C@H](O)c1ccc(O)cc1Cl`, the Potency entry was “inactive”.

With `Cc1c(N)nc([C@H](CC(N)=O)NC[C@@H](N)C(N)=O)nc1C(=O)N[C@H](C(=O)N[C@@H](C)[C@H](O)[C@@H](C)C(=O)N[C@@H](C(=O)NCCc1nc(-c2nc(C(=O)NCCC[S+](C)C)cs2)cs1)[C@@H](C)O)C(O[C@H]1O[C@H](CO)[C@H](O)[C@@H](O)[C@@H]1O[C@H]1O[C@H](CO)[C@@H](O)[C@H](OC(N)=O)[C@H]1O)c1cnc[nH]1` (stereo not given in full), the Potency entry was “inactive”.

Consider `COC1=C[C@@H]2[C@@H]3Cc4ccc(OC)c(O)c4[C@]2(CCN3C)CC1=O`, for which the Potency is 3.72 µM (active).

Take `CCC(=O)OC1CCC2C3CCC4=CC(=O)CC[C@@]4(C)C3CC[C@]12C` (stereo not given in full): the Potency result was “inactive”.

For the molecule `C1CCC(NC2CCCCC2)CC1`, the Potency entry is “inactive”.

In the case of `CCCN1CCO[C@@H]2c3cc(O)ccc3OC[C@@H]21`, the Potency entry was “inactive”.

Turning to `COc1ccc(C(=O)c2c(C)n(CCN3CCOCC3)c3cc(I)ccc23)cc1`, the Potency was 18.7 µM (active).

As to `CCO/N=C(\CC)C1=C(O)CC(c2c(C)cc(C)cc2C)CC1=O` (stereo not given), the Potency result is “inactive”.

Consider `O=C(O)c1cc(Oc2ccc(C(F)(F)F)cc2Cl)ccc1[N+](=O)[O-]`, for which the Potency entry is “inactive”.

In the case of `CC(C)(O)C=CC(=O)[C@](C)(O)[C@H]1[C@H](O)C[C@]2(C)[C@@H]3CC=C4[C@@H](C=C(O)C(=O)C4(C)C)[C@]3(C)C(=O)C[C@@]12C`, the Potency was 0.469 µM (active).

On to `O=c1[nH]c2ccc(Cl)cc2c(N[C@@H]2CN3CCC2CC3)c1-c1nc2ccccc2[nH]1`, for which the Potency is 14.8 µM (active).

On to `CSCC[C@@H](NC(=O)[C@@H](Cc1ccccc1)NC(=O)CNC(=O)CNC(=O)[C@@H](N)Cc1ccc(O)cc1)C(=O)O`, for which the Potency entry was “inactive”.

As for `CCc1c(C(=O)C(N)=O)c2c(OCC(=O)O)cccc2n1Cc1ccccc1`, the Potency entry was “inactive”.

Turning to `COC[C@H]1OC(=O)c2coc3c2[C@@]1(C)C1=C(C3=O)[C@@H]2CC[C@H](O)[C@@]2(C)C[C@@H]1OC(C)=O`, the Potency was 11.8 µM (active).

Regarding `O=[N+]([O-])c1ccc([As](=O)(O)O)cc1`, the Potency result is “inactive”.

Take `c1cc2c(cc1[C@H]1OC[C@H]3[C@H]1CO[C@H]3c1ccc3c(c1)OCO3)OCO2`: the Potency result is “inactive”.

As for `C[C@]12CC[C@H]3[C@@H](CCC4=CC(=O)CC[C@@]43C)[C@H]1CC[C@H]2OC(=O)CCC1CCCC1`, the Potency entry is “inactive”.

`COc1ccc(CC2NCCc3cc(OC)c(OC)cc32)cc1OC` (stereo not given): the Potency result was “inactive”.

As for `O=C(O)CNC(=O)c1c(O)c2ccccc2n(Cc2ccccc2)c1=O`, the Potency entry was “inactive”.

On to `O=C(O)COc1ccccc1`, for which the Potency result is “inactive”.

For the molecule `O=C(Oc1ccc([N+](=O)[O-])cc1)N1CCC(C(O)(c2ccc3c(c2)OCO3)c2ccc3c(c2)OCO3)CC1`, the Potency entry was “inactive”.

For the molecule `CCOP(=O)(NC(C)C)Oc1ccc(SC)c(C)c1` (stereo not given), the Potency entry is “inactive”.

In the case of `CC(C)NCC(O)c1ccc([N+](=O)[O-])cc1` (stereo not given), the Potency entry was “inactive”.

Turning to `COc1ccc2c(c1)CN(C)CC2c1ccc(Cl)c(Cl)c1` (stereo not given), the Potency result is “inactive”.

For `CC[C@@]1(O)C(=O)OCc2c1cc1n(c2=O)Cc2cc3ccccc3nc2-1`, the Potency was 0.209 µM (active).

On to `CCOC(=O)c1cncn1[C@H](C)c1ccccc1`, for which the Potency entry is “inactive”.

In the case of `C#C[C@]1(O)C=C[C@@H]2[C@@H]3CCC4=CC(=O)CC[C@@H]4[C@H]3CC[C@@]21CC`, the Potency result is “inactive”.

As for `O=C1CCC[C@@H]2[C@H]3CCCN4CCC[C@@H](CN12)[C@@H]34`, the Potency result is “inactive”.

Take `O=C(O)COc1nc(Cl)c(Cl)cc1Cl`: the Potency entry was “inactive”.

Turning to `O=[N+]([O-])/N=C1\NCCN1Cc1ccc(Cl)nc1`, the Potency entry was “inactive”.

For `C[C@]12CC[C@@H]3[C@@H](CCC4=CC(=O)CC[C@@H]43)[C@@H]1CC[C@@H]2OC(=O)CCc1ccccc1`, the Potency entry is “inactive”.

For `O=S(=O)(O)C(F)(F)C(F)(F)C(F)(F)C(F)(F)C(F)(F)C(F)(F)C(F)(F)C(F)(F)F`, the Potency result was “inactive”.

For `CC1(C)CC/C(=C/c2ccc(Cl)cc2)C1(O)Cn1cncn1` (stereo not given), the Potency result was “inactive”.

On to `CC(C)(C)c1cc(C=C(C#N)C#N)cc(Br)c1O`, for which the Potency entry was “inactive”.

As for `CCOP(=O)(OCC)C(C)NC(=O)N(CCCl)N=O` (stereo not given), the Potency result is “inactive”.

Take `C[C@]12CC[C@H]3[C@@H](CCC4=CC(=O)CC[C@@]43C)[C@H]1CC[C@H]2O`: the Potency result was “inactive”.
